# Source: PubChem BioAssay (Tox21)
# Records with an inconclusive call do not appear. Unmarked numbers belong to inactive results. Activity calls are given as the source filed them. Calls follow the shape of the full dose curve.
# Test: p53 small molecule agonists, cell-based qHTS assay with human liver microsomes: qHTS cell viability counter screen (AID 1963579); also: nearly all actives have a fitted effect of over 45% in size
# Conditions: p53RE-bla HCT-116 viability, ATP luminescence, 16 h, HLM; series mostly up to 66 µM; activity change, negative = cytotoxicity: at the top concentration
# Description: National Center for Advancing Translational Sciences [NCATS]
# Division of Preclinical Innovation [DPI]
# U.S. Environmental Protection Agency [EPA]
# National Institutes of Environmental Health Sciences [NIEHS]
# National Toxicology Program [NTP]
# U.S. Food and Drug Administration [FDA]
# p53, a tumor suppressor protein, is activated following cellular insult, including DNA damage and other cellular stresses. The activation of p53 regulates cell fate by inducing DNA repair, cell cycle arrest, apoptosis, or cellular senescence. The activation of p53, therefore, is a good indicator of DNA damage and other cellular stresses. […] The activation of the reporter gene under culture conditions can be detected by fluorescence intensity. This cell line was used to screen the Tox21 10K compound library in the condition of presence of human liver microsomes and to identify agonists that activate the p53 signaling pathway after in vitro metabolic activation (Ooka et al., Archive of Toxicology 96:1975-1987, 2022).
# Tox21 Assay Protocol Summary:
# The p53RE-bla cells were dispensed at 4,000cells/3ul/well in 1536-well black-clear bottom plates. After the assay plates were incubated at 37 C, 5% CO2 incubator for 5 hours, 23 nL of compounds dissolved in DMSO, positive controls or DMSO only was transferred to the assay plate. Following compound addition, 3 uL of human liver microsomes (XenoTech, Kansas City, KS) at final concentration of 0.5 mg/mL and 1uL of B-Nicotinamide adenine dinucleotide 2'-phosphate (NADPH) at final concentration of 0.5 mg/mL were transferred to the assay plate. The plates were incubated at 37 C for 16 hours. 1 uL of LiveBLAzer detection mixture was added to each well and the plates were incubated at room temperature in the dark for 2 h. Fluorescence intensity at 460 and 530 nm emission and 405 nm excitation were measured by an Envision plate reader. For cell viability readout that measures cytotoxicity, 4 ul/well of CellTiter-Glo reagent was added into the assay plates using a Flying Reagent Dispenser. After 30 min incubation at room temperature, the luminescence intensity in the plates was measured using a ViewLux plate reader.
# % is scaled to controls: 0 for no effect and ±100 for the full control effect; potency is read from the fitted curve at half-maximal effect.
SMILES,"activity change, negative = cytotoxicity",Potency
CCOP(=S)(S)OCC,-0.332%,–
CC(=O)c1ccc(-c2ccccc2)cc1,6.83%,–
NNCc1ccccc1,-1.67%,–
Cc1ccc([N+](=O)[O-])[c]2c1[O][Hg]2,–,15.8 µM (active)
Oc1cc(Cl)cc(Cl)c1,-8.44%,–
O=C(CBr)OCc1ccccc1,-5.03%,–
O=C(O)c1cc(I)cc(I)c1I,-9.23%,–
COc1ccc2c(c1OC)C(=O)O[C@H]2[C@@H]1c2cc3c(cc2CCN1C)OCO3,3.76% [at 30.3 µM],–
Cc1ccccc1,-6.24%,–
c1cc[c]([Sb]([c]2ccccc2)[c]2ccccc2)cc1,-6.97%,–
C[C@@H]1CC2=CC(=O)CC[C@@H]2[C@H]2CC[C@@]3(C)[C@@H](CC[C@]3(C)O)[C@@H]21,-2.69% [at 30.3 µM],–
CC(C)(CCl)C(=O)Cl,–,18.2 µM (active)
CCOP(=S)(OCC)SCSP(=S)(OCC)OCC,7.65%,–
COP(=S)(OC)Oc1ccc(S(N)(=O)=O)cc1,7.28% [at 30.3 µM],–
O=C1c2ccccc2C(=O)C1C(=O)C(c1ccccc1)c1ccccc1,4.33% [at 30.3 µM],–
O=C(O)C(Br)CBr (stereo not given),0.304%,–
CCC1(C2=NCCN2)Cc2ccccc2O1 (stereo not given),3.97% [at 30.3 µM],–
Cc1nnc(-c2ccccc2)c(=O)n1N,-0.215%,–
CCCN(CCC)c1c([N+](=O)[O-])cc(S(C)(=O)=O)cc1[N+](=O)[O-],-13.1%,–
COC(=O)c1cc(Oc2ccc(Cl)cc2Cl)ccc1[N+](=O)[O-],-3.75%,–

SMILES,"activity change, negative = cytotoxicity",Potency
CCOP(=O)(OCC)Oc1nc(Cl)c(Cl)cc1Cl,-2.92%,–
NC1=NC(=O)C(c2ccccc2)O1 (stereo not given),-11.9% [at 30.3 µM],–
CCc1cc2c(s1)-n1c(C)nnc1CN=C2c1ccccc1Cl,-2.25% [at 30.3 µM],–
CC1=NNC(=O)N(/N=C/c2cccnc2)C1,0.0703%,–
Cc1c(F)c(F)c(COC(=O)C2C(/C=C(\Cl)C(F)(F)F)C2(C)C)c(F)c1F (stereo not given),-13.3%,–
C=CC(=O)OCCN(C)C,-1.49%,–
Clc1ccccc1N1CCNCC1,-14.7% [at 30.3 µM],–
CCOC(=O)COc1cc(-c2nn(C)c(OC(F)F)c2Cl)c(F)cc1Cl,3.53%,–
[Cl][Sn]([Cl])([Cl])[Cl],0.457%,–
N#Cc1c(-c2ccc(Cl)cc2)[nH]c(C(F)(F)F)c1Br,-30.3%,–
CCCN(CCC)c1c([N+](=O)[O-])cc(S(N)(=O)=O)cc1[N+](=O)[O-],–,38.8 µM (active)
CC1(C)CC/C(=C/c2ccc(Cl)cc2)C1(O)Cn1cncn1 (stereo not given),-10.8%,–
COC(=O)N(C(=O)N1CO[C@@]2(C(=O)OC)Cc3cc(Cl)ccc3C2=N1)c1ccc(OC(F)(F)F)cc1,-12.1%,–
[Cl-].[Cl-].[Sn+2],-2.85%,–
CCCCCCCCCC(=O)O[C@H]1CC[C@H]2[C@@H]3CCC4=CC(=O)CC[C@@H]4[C@H]3CC[C@]12C,-6.62% [at 30.3 µM],–
[Cl][Hg][c]1ccccc1,–,4.58 µM (active)
CCC(C)(c1ccc(O)cc1)c1ccc(O)cc1,–,inactive
COc1ccc2[nH]cc(CCN(C(C)C)C(C)C)c2c1,32.8%,–
C#C[C@]1(O)CC[C@H]2[C@@H]3CCC4=CC(=O)CCC4=C3C=C[C@@]21CC,4.14% [at 30.3 µM],–
CCOP(=S)(OCC)SCS(=O)(=O)CC,1.53%,–
